# PubChem BioAssay
# Calls of active or inactive are those of the source.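 How the source made its calls, unless noted: active means inhibition above 20% together with a positive visual image hit; inconclusive means visual image hit but inhibition not above 20%; inactive means no visual image hit.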
# How the values were obtained:
# [1] = inhibitors of TNFa-induced NFkB p65 translocation, primary screen, imaging, HUVEC, MLSMR starter and 10KST1 sets (AID 438); conditions: HUVEC TNFa-induced p65 nuclear translocation; cell count: measured here: nuclei count (cytotoxicity indicator), at 2.08 µM; inhibition: at 2 µM, stronger effect = higher value, 0% TNFa-plus-vehicle, 100% no-TNFa wells;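 further: compound added about 3h40 before a 20 min TNFalpha stimulation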;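 on inhibition: signal is the nuclear over cytoplasmic p65 intensity ratio per well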
# [2] = reduction of polyQ htt aggregates in cells – imaging, exon1htt(103Q)mCFP cells, high-content imaging, primary screen (AID 483;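 active means visual image review flags a hit and inhibition of aggregation exceeds 20%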;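 further: compound exposure lasted 3 days before fixation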;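 on nuclei count: percent of the per-plate median nuclei count of sample wells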); conditions: exon1htt(103Q)mCFP cell line, aggregate imaging, at 2 µM; inhibition of aggregation: stronger effect = higher value; nuclei count: measured here: cell count, toxicity
# [3] = endothelial E-selectin expression blockers – imaging, HUVEC, immunofluorescence, MLSMR starter and 10KST1 sets, primary screen (AID 487;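 active means visually confirmed hit in the image check and inhibition above 20%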;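 on inhibition: signal is fraction of cell area covered by stained E-selectin grains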;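 on nuclei count: 100% = median nuclei count of all wells on the same plate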); conditions: HUVEC TNFalpha-induced E-selectin immunofluorescence imaging, at 2 µM; inhibition: stronger effect = higher value; nuclei count: measured here: cell number, toxicity
# [4] = target: Voltage-gated potassium channel subunit beta-2 (Rattus norvegicus) (UniProt P62483); experiment: inhibitors of rat Kvbeta2 reductase activity – biochemical, NADPH fluorescence, primary screen (AID 622;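 active means fluorescence slope higher than the sample average by over 3 SD, cut at about -0.22 in these data, passing the limit was not always enough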;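 further: slope of raw intensity against log time taken from 70 to 1610 s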); conditions: recombinant KvBeta, 4-cyanobenzaldehyde reduction, at 10 µM, stronger effect = higher value
# [5] = target: Voltage-gated potassium channel subunit beta-2 (Rattus norvegicus) (UniProt P62483); experiment: enhancers of rat Kvbeta2 NADPH turnover – biochemical, NADPH fluorescence, primary screen (AID 623;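 active means NADPH fluorescence slope more negative than the mean of all samples by about 3 SD, 99.7% confidence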;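 further: fluorescence intensity change per second fitted from 20 to 320 s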); conditions: Recombinant KvBeta, NADPH fluorescence decrease slope, 10 min; at 10 µM; stronger effect = lower value
# [6] = target: Alpha-2C adrenergic receptor (Homo sapiens) (UniProt P18825); experiment: compounds altering alpha2C-coupled GIRK flux – cell-based, HEK293 alpha2C/GIRK1/2, thallium flux, primary screen (AID 624;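 active means fluorescence slope after compound addition differing from the mean of all screened samples at 99.7% confidence, in either direction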;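 further: slope of fluorescence ratio to pre-addition baseline per second over 15 to 24 s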); conditions: thallium flux BTC fluorescence, at 10 µM, actives lie on both sides
# [7] = blockers of RIG-like receptor reporter activation – cell-based, Sendai virus stimulus, luciferase, 10K MLSCN set, TLR/RLR signaling modifier project, primary screen (AID 602276;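 active means inhibition at or above 50% at 10 µM; inactive means inhibition below 50%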;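 further: firefly luciferase from ISG56 promoter only with Renilla not read in this screen; 0% = Sendai virus plus DMSO and 100% = medium plus DMSO without virus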); conditions: HEK293 RL24 IRF3 luciferase reporter, at 10 µM, stronger effect = higher value
# [8] = TLR3 IRF3 reporter activation blockers – cell-based, poly I:C stimulus, luciferase, 10K MLSCN set, primary screen (AID 602277;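 active means inhibition of the reporter signal at or above 50%; inactive means inhibition below 50%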); conditions: HEK293-TLR3 RL24 IRF3 luciferase reporter, at 10 µM, stronger effect = higher value
# Voltage-gated potassium channel subunit beta-2 (Rattus norvegicus), sequence (P62483 whole entry, looked up): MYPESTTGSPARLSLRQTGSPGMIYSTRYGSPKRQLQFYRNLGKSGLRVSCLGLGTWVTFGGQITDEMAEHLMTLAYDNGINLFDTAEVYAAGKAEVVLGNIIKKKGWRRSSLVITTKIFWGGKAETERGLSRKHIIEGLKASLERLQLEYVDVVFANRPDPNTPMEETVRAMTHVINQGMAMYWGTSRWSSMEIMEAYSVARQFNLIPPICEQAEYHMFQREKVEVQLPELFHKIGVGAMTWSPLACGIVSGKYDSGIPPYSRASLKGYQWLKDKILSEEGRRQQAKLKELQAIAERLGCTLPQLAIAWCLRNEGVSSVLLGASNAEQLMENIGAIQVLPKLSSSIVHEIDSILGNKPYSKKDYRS
# Alpha-2C adrenergic receptor (Homo sapiens), sequence (P18825 whole entry, looked up): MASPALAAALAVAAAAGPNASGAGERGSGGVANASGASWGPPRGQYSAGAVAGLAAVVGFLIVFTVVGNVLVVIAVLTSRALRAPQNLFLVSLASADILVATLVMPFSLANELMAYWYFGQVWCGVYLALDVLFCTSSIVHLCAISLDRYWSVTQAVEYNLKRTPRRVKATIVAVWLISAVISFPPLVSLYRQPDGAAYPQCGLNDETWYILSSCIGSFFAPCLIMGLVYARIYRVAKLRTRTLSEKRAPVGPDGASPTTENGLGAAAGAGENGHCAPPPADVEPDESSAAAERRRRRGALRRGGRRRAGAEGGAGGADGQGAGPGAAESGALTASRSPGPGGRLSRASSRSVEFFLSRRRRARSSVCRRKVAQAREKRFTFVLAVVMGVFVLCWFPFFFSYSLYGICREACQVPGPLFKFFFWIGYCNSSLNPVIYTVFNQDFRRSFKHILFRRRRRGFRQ
SMILES,cell count [1],inhibition [1],inhibition of aggregation [2],nuclei count [2] [%],inhibition [3],nuclei count [3] [%],fluorescence slope [4],NADPH fluorescence slope [5],slope [6],inhibition [7],inhibition [8]
O=C(NCC1CCCO1)C1CCN(c2ccc(S(=O)(=O)N3CCCC3)cc2)CC1 (stereo unspecified),446,8.5% (inactive),-5.9% (inactive),103,-38.5% (inactive),108,-0.434 (inactive),-3.3e-05 (inactive),0.0046 (inactive),5.23% (inactive),21.3% (inactive)
CCOC(=O)c1ccccc1NC(=O)c1cccnc1,381,5.5% (inactive),-28.4% (inactive),117,-167% (inactive),135,-0.504 (inactive),2.4e-05 (inactive),0.00744 (inactive),-0.374% (inactive),10.8% (inactive)
CNc1nnc(-c2cccc(N(C)C)c2)s1,742,-5.1% (inactive),-2.3% (inactive),102,-67.7% (inactive),91.1,-0.135 (active),-7.2e-06 (inactive),0.00491 (inactive),-27.7% (inactive),-96.6% (inactive)
CC(C)(C)C1CCc2[nH]nc(C(=O)O)c2C1 (stereo unspecified),814,-2.8% (inactive),0% (inactive),104,2% (inactive),121,-0.607 (inactive),1.9e-05 (inactive),0.00808 (inactive),12.4% (inactive),16% (inactive)
O=C(OCC(=O)N1CCC(Cc2ccccc2)CC1)c1ccc[nH]c1=O,496,-25.6% (inactive),-14.9% (inactive),107,-41.6% (inactive),88.7,-0.341 (inactive),-9.5e-06 (inactive),0.00527 (inactive),3.7% (inactive),6.66% (inactive)
FC(F)(F)c1cccc(N2CCN(c3nnnn3-c3ccccc3)CC2)c1,394,-3.8% (inactive),-1.6% (inactive),96.2,-98.2% (inactive),112,-0.647 (inactive),1.2e-05 (inactive),0.00945 (inactive),10.2% (inactive),2.35% (inactive)
CCN(CC)CCN1C(=O)c2oc3ccc(F)cc3c(=O)c2C1c1ccncc1 (stereo unspecified),598,-12.9% (inactive),-2.9% (inactive),102,-5.7% (inactive),111,-0.536 (inactive),-4.3e-05 (inactive),0.00733 (inactive),15.9% (inactive),44.8% (inactive)
COc1ccc(CNc2ccc(C(=O)O)cc2)cc1,511,-28.3% (inactive),-17.2% (inactive),116,-61% (inactive),107,-0.513 (inactive),-3.9e-05 (inactive),0.00575 (inactive),-4.3% (inactive),-15.8% (inactive)
Cc1ccc(-c2noc(COc3ccccc3C)n2)cc1,607,-7.8% (inactive),12.3% (inactive),110,35.1% (inactive),129,-0.484 (inactive),1.6e-05 (inactive),0.0049 (inactive),-24.5% (inactive),-88.2% (inactive)
CCc1nn2c(=O)cc(CSc3nc4sc5c(c4c(=O)n3C)CCCC5)nc2s1,536,-14.1% (inactive),-13.9% (inactive),118,38% (inactive),65.2,-0.598 (inactive),4.1e-05 (inactive),0.00602 (inactive),-3.07% (inactive),-3.25% (inactive)
Clc1cccc(-c2nnc3sc(-c4ccccc4)nn23)c1,625,-3% (inactive),-8% (inactive),108,-30.8% (inactive),104,-0.372 (inactive),-5.3e-05 (inactive),0.0065 (inactive),-35.9% (inactive),-59.7% (inactive)
O=C(NCCN1CCCCCC1)c1ccc(CS(=O)(=O)c2ccc(Br)cc2)o1,591,-0.5% (inactive),-28.3% (inactive),98.6,-63.4% (inactive),103,-0.445 (inactive),1.2e-05 (inactive),0.00438 (inactive),-15.7% (inactive),16.4% (inactive)
Cc1nc(C)c(C(=O)C2=C(O)C(=O)N(CCN3CCOCC3)C2c2ccco2)s1 (stereo unspecified),244,-3.2% (inactive),0.6% (inactive),86.3,-2.9% (inactive),104,-0.388 (inactive),-2.3e-06 (inactive),0.00517 (inactive),11% (inactive),6.93% (inactive)
Cc1cccc(-c2c3c(=O)n(C)c(=O)n(C)c3cn2-c2ccc(O)cc2)c1,363,-2.8% (inactive),30.8% (inactive),90.3,-49.7% (inactive),98.7,-0.579 (inactive),-2.6e-05 (inactive),0.00566 (inactive),6.51% (inactive),17.1% (inactive)
COc1cc(C(=O)Nc2cccc(-c3nncn3C)c2)cc(OC)c1OC,416,7.6% (inactive),22.2% (inactive),76.5,-52.3% (inactive),102,-0.303 (inactive),-2.8e-05 (inactive),0.00614 (inactive),14.3% (inactive),14.5% (inactive)
COCCCN(C(C)=O)c1nc(-c2ccccc2)cs1,472,-6.3% (inactive),-6% (inactive),90.9,6% (inactive),114,-0.533 (inactive),-3.7e-05 (inactive),0.00569 (inactive),-31.3% (inactive),-75% (inactive)
CSCSC1=C(C#N)C(c2ccc(Cl)cc2)C(C(C)=O)=C(C)N1 (stereo unspecified),324,-1% (inactive),-2.2% (inactive),112,-47.6% (inactive),102,-0.451 (inactive),-0.00017 (inactive),0.00657 (inactive),10.5% (inactive),23.2% (inactive)
Cc1ccc(S(=O)(=O)N2CCOCC(=O)NCCOCCNC(=O)COCC2)cc1,592,2.1% (inactive),-15.3% (inactive),116,-89.9% (inactive),108,-0.622 (inactive),-2.4e-05 (inactive),0.00426 (inactive),9.52% (inactive),9.55% (inactive)
CCc1c(C(=O)N2CCOCC2)csc1C,295,-3.7% (inactive),-15% (inactive),104,-4.5% (inactive),104,-0.409 (inactive),-7.3e-05 (inactive),0.00413 (inactive),-0.247% (inactive),-13.5% (inactive)
CCOC(=O)C(C#N)C(c1cccnc1)c1c(C)[nH][nH]c1=O (stereo unspecified),710,-7.5% (inactive),-3.8% (inactive),93,-131% (inactive),101,-0.325 (inactive),-3.9e-05 (inactive),0.0052 (inactive),6.49% (inactive),9.18% (inactive)
CCn1c(Cc2ccccc2)nnc1SCC(=O)Nc1cc(C)on1,629,-3.3% (inactive),5.6% (inactive),102,-15.6% (inactive),112,-0.513 (inactive),-3.3e-05 (inactive),0.0074 (inactive),-8.42% (inactive),23% (inactive)
Cc1nn(C)c(C)c1NC(=O)CSc1nc(Cc2ccccc2)nc2c1cnn2-c1ccccc1,360,-0.5% (inactive),-17.9% (inactive),105,-127% (inactive),121,-0.491 (inactive),-6.6e-05 (inactive),0.00793 (inactive),12% (inactive),3.8% (inactive)
COc1ccc2nc(CC(C)(C)CC(=O)O)c[n+]([O-])c2c1,377,-1% (inactive),-0.5% (inactive),110,-11.7% (inactive),94,-0.587 (inactive),-1.8e-05 (inactive),0.0065 (inactive),10.6% (inactive),29.8% (inactive)
COC(=O)C(C)Sc1nc2c(c(=O)n1-c1ccccc1)SCC2 (stereo unspecified),330,-1.4% (inactive),-6.6% (inactive),113,-51.5% (inactive),150,-0.523 (inactive),-7.6e-05 (inactive),0.00467 (inactive),7.35% (inactive),13.2% (inactive)
CCOc1ccccc1NC(=O)CSc1nnc(Cc2cccn2C)n1-c1ccc(F)cc1,529,-2.9% (inactive),-9.7% (inactive),93.1,-55.6% (inactive),109,-0.577 (inactive),-3.6e-05 (inactive),0.00579 (inactive),12.1% (inactive),31.3% (inactive)
O=C(C1CCCCC1)N1CCC(c2nc3c(nnn3Cc3c(F)cccc3Cl)c(=O)[nH]2)CC1,413,-4.6% (inactive),-15.9% (inactive),116,-110% (inactive),249,-0.454 (inactive),-0.000123 (inactive),0.00666 (inactive),6.04% (inactive),27% (inactive)
